Shown are actives, neighbours in structure and some others; about 19% of the full set was active somewhere.
HT1080 IDH1KD tx = qHTS for induction of synthetic lethality in tumor cells producing 2HG: qHTS for the HT-1080-IDH1KD cell line; AID 686971, 2013; Potency, µM (highest dose often 46.1 µM), for inactives: top-dose activity, negative = toxicity, hits mostly cytotoxic; HT-1080 IDH1 knockdown viability, ATP luminescence, 48 h; 2% of 360,000 active;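 note: potency is the fitted concentration of half-maximal effect; 0% = DMSO wells and -100% = cell-free medium wells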
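Luminescent ATP read-out (CellTiter-Glo, 10 min at room temperature) after 48 h compound exposure at 37 °C gave viability of IDH1-knockdown HT-1080 cells. Activity was normalised to DMSO and cell-free wells, then fitted as concentration-response curves.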
HT1080NT lethal = qHTS for induction of synthetic lethality in tumor cells producing 2HG: qHTS for the HT-1080-NT fibrosarcoma cell line; Potency, µM (highest dose often 46.1 µM), without a hit: at the highest dose activity, negative = less viability, hits mostly cytotoxic; HT-1080-NT fibrosarcoma viability, CellTiter-Glo ATP luminescence, 48 h; 1.6% of 360,000 active;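 note: NT is the 2HG producing partner of a matched IDH1 knockdown line; potency is the fitted concentration of half-maximal effect; 0% = DMSO-treated cells and -100% = media-only wells without cells; nearly all actives have a fitted effect of over 55% in size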
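Toxicity toward the 2HG-producing NT line was scored as %Activity, normalised to DMSO and no-cell wells, from CellTiter-Glo luminescence after 48 hours' treatment.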
IL-1B inflam inh = qHTS for Inhibitors of Inflammasome Signaling: IL-1-beta AlphaLISA Primary Screen; THP-1 LPS/ATP IL-1B secretion, AlphaLISA, 16 h; hits give low values; activity change, % at 57.5 µM; 4.7% of 360,000 active; AID 743279, 2014; in the data active = activity change below about -50%; inconclusive = mostly about -30% to -49%
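Secreted IL-1B measured by AlphaLISA bead assay after 16 h compound exposure of THP-1 cells; compounds (final up to 57.5 uM) added 1 h before LPS (250 ng/mL) and ATP (1.25 mM) stimulation; lower signal means less secretion.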
DT40 TDP1 no CPT = qHTS for Inhibitors of human tyrosyl-DNA phosphodiesterase 1 (TDP1): qHTS in cells in absence of CPT | DT40 Tdp1-/- hTDP1 cells, no CPT, ATP luminescence, 48 h | Potency, µM (highest dose often 46.2 µM), for inactives: at the highest dose activity change, negative = growth inhibition, actives largely listed as inhibitors | 15% of 420,000 active; note: potency is the fitted concentration of half-maximal effect; nearly all actives have a fitted effect of over 55% in size
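A cellular qHTS used chicken DT40 cells lacking endogenous Tdp1 but carrying stably transfected human TDP1. Compounds were applied without camptothecin, and cell growth kinetics were judged by ATP-dependent luminescence after ≥48 hr.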
TDP1 cell CPT = qHTS for Inhibitors of human tyrosyl-DNA phosphodiesterase 1 (TDP1): qHTS in cells in presence of CPT | chicken DT40 Tdp1-/-;hTDP1 cells + 20 nM CPT, ATP luminescence, 48 h | Potency, µM (titrated, usually from 46.2 µM), inactives show top-dose activity change, negative = growth inhibition, hits mostly inhibitors | 12% of 420,000 active; note: potency is the fitted concentration of half-maximal effect; nearly all actives have a fitted effect of over 55% in size
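Chicken DT40 Tdp1-/- cells complemented with human TDP1, 400 cells/well, exposed to compounds plus 20 nM camptothecin for at least 48 h at 37 C; viability read as ATP content by CellTiter-Glo luminescence.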
* hit, by the source's call; ? = inconclusive; / = no result given. Unless noted, calls come from the whole dose curve; as a rule, active = well fitted curve in the direction sought with a large enough effect; inconclusive = small, poorly fitted or top-dose-only effect, or another doubt; inactive = no such curve, though single readings can be large; an effect the other way counts as inactive or inconclusive. Unless noted, % is set by controls: 0 for no effect and ±100 for the full control effect.

SMILES	HT1080 IDH1KD tx	HT1080NT lethal	IL-1B inflam inh	DT40 TDP1 no CPT	TDP1 cell CPT
O=C(Nc1nnc(-c2ccc(F)cc2)s1)Nc1ccccc1F	-2%	3%	22	-2%	-1%
CCn1c(SCC(=O)N(C)C)nc2cc(S(=O)(=O)N3CCOCC3)ccc21	9%	2%	-2	-8%	-10%
O=c1oc(-c2ccccc2Cl)nc2ccsc12	10%	5%	48	15µM*	?
COc1cc(/C=N/NC(=O)COc2cccc(F)c2)ccc1OS(=O)(=O)c1ccc(C)cc1	?	-1%	3	26µM*	18µM*
COCCNC(=O)/C(C#N)=C/c1cc(C(C)C)c(OC)cc1C	-10%	-9%	-71*	?	?
COc1ccc(-c2cc(C(=O)N3CC4(C)CC3CC(C)(C)C4)no2)cc1 (stereo not given)	0%	8%	-53*	?	?
NC(=S)NN=C1Cc2cccc3cccc1c23	15%	3%	-9	-19%	-2%
O=C(Nc1ccccc1)OC[C@@H]1C=CS(=O)(=O)N1Cc1ccc(Br)cc1	?	?	-68*	?	?
O=C1NC(=O)C2(COC(c3cccnc3)OC2)S1 (stereo not given)	19%	15%	8	1%	1%
COc1cc(-c2nnc(SCC(=O)NC(C)C)o2)cc(OC)c1OC	/	/	/	-18%	-29%
COc1ccc(-c2cc(C(=O)NNC(=O)c3csc(N4CCOCC4)n3)c3ccccc3n2)cc1OC	-14%	-13%	-16	16µM*	21µM*
CC(=O)c1cccc(NC(=O)c2ccc(CN3CCc4ccccc4C3)cc2)c1	-11%	-25%	-14	-20%	-27%
O=C1Cc2cccc3cccc1c23	11%	-6%	43	-9%	-5%
COc1ccc(C)cc1NC(=O)c1ccc2c(c1)CCN2S(=O)(=O)c1ccc(Cl)cc1	/	/	/	-3%	-26%
C=CCOc1cccc(/C=N/NC(=O)CN(c2cc(Cl)ccc2OC)S(=O)(=O)c2ccc(C)c([N+](=O)[O-])c2)c1	-13%	-1%	-7	16µM*	?
Oc1ccc(/C=N/NC(=S)Nc2cccnc2)c(O)c1O	4%	4%	-10	15µM*	9.2µM*
COC(=O)c1ccccc1NC(=O)Cn1c(=O)nc(-c2ccccc2)c2cc(Cl)ccc21	/	/	/	-25%	5%
COCCCn1cc(CN2CC(N3CCN(CCO)CC3)CS2(=O)=O)nn1 (stereo not given)	3%	7%	36	5%	-2%
CC1CCN(C(=O)c2cc(-c3ccccc3O)on2)CC1	14%	10%	-8	-20%	-27%
CCOC(=O)C(C#N)(Cc1ccc2ccccc2n1)Cc1ccc2ccccc2n1	-12%	-9%	-12	?	?
COCCNC(=O)C1Cc2cc(S(=O)(=O)N3CCCC3)ccc2N1C(C)=O (stereo not given)	-3%	-2%	3	12%	-1%
Oc1ccc(C[C@H]2CNC(=S)N2C[C@H]2CCCN2C[C@H](Cc2ccccc2)N2C[C@H](Cc3ccccc3)N(CC3CCCCC3)C2=S)cc1	?	?	-1	13µM*	?
CCc1ccccc1NC(=O)c1cnc(N2CCCCC2)c2ccccc12	/	/	/	?	18µM*
COc1ccc(CCC(=O)NCCS(=O)(=O)N2CCN(c3ccc(F)cc3)CC2)cc1	0%	-1%	6	?	-4%
CCCc1n(CC(O)COCC2CC=CCC2)c2ccccc2[n+]1C (stereo not given)	-9%	-5%	7	10µM*	8.2µM*
SMILES	HT1080 IDH1KD tx	HT1080NT lethal	IL-1B inflam inh	DT40 TDP1 no CPT	TDP1 cell CPT
COc1ccc(N(CC(=O)Nc2cc(Cl)ccc2C)S(=O)(=O)c2c(C)noc2C)cc1	?	5.8µM*	32	3.7µM*	2.9µM*
COc1ccc(NC(=O)Nc2ccc3c(c2)C(=O)N([C@@H](C)CO)C[C@@H](C)[C@@H](CN(C)CC2CCCCC2)O3)cc1	-19%	-3%	-2	23µM*	?
O=C(c1ccc(S(=O)(=O)Cc2cc(F)ccc2F)c([N+](=O)[O-])c1)N1CCOCC1	?	?	-100*	7.3µM*	6.5µM*
Clc1nc(-c2cccnc2)nc2scc(-c3ccccc3)c12	-3%	-4%	-2	?	?
Cc1cc(C)c(NC(=O)CN(C)CC(=O)Nc2cccc(S(=O)(=O)N(C)c3ccccc3)c2)c(C)c1	-18%	-11%	?	23µM*	?
Cc1ccc(OCc2nnc(SCc3ccc(C#N)cc3)n2-c2ccc(C)cc2)cc1	11µM*	?	-19	16µM*	?
O=C(CCNS(=O)(=O)c1ccc(OC(F)(F)F)cc1)NCCc1c[nH]c2ccccc12	-14%	-22%	-8	23µM*	15µM*
CCOCCCNc1ncnc2c1[nH]c1ccccc12	-16%	-6%	0	16µM*	10µM*
O=C(NCC1CCCO1)C1CCN(C2CCN(C3CCCCCC3)CC2)CC1 (stereo not given)	10%	-3%	-6	-15%	-18%
Cc1ccc(O)c2ncccc12	/	/	/	4.7µM*	?
COc1ccccc1-c1sc2ccccc2c1-c1ccc(OCCN2CCCCC2)cc1	?	?	-21	15µM*	18µM*
O=C(Nc1ncccn1)c1cc([N+](=O)[O-])cc([N+](=O)[O-])c1	21%	12%	0	-17%	-3%
NC(=O)C1CCN(C(=O)c2ccc3nc(-c4ccccc4)c(-c4ccccc4)nc3c2)CC1	-17%	-3%	-14	?	?
Cc1ccccc1-c1cc2nc(-c3ccc([N+](=O)[O-])cc3)cc(=O)n2[nH]1	10%	13%	17	-15%	-22%
COc1cccc(NC(=O)Cn2c(=O)n(Cc3ccccc3)c(=O)c3c4c(sc32)CN(C(C)=O)CC4)c1	/	/	/	-46%	?

Screens from PubChem BioAssay.
